This note sets out measurements from PubChem BioAssay AID651658 (Broad Institute, 2012).

The structures appear in SMILES notation. Among all 340,000 compounds or so, about 5,100 (1.5%) were called active.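 Rule for the calls: active = mean Tm shift, scaled 0 neutral to 100 positive control, at about 1.3% or above, every replicate too (limit read from the data); inconclusive = no clear call, values can overlap the other calls; inactive = the rest.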 The list comes from a sample in which actives are over-represented; it also holds similar structures and randomly drawn compounds.

Fibroblast growth factor 22 (Homo sapiens), sequence (Q9HCT0 whole entry, looked up): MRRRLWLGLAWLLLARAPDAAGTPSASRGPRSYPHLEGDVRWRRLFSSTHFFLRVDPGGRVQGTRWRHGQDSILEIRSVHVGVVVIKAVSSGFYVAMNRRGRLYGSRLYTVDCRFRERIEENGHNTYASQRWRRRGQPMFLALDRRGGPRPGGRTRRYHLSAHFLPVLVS

The assay concerns the target Fibroblast growth factor 22 (Homo sapiens) (UniProt Q9HCT0). Put plainly: FGF22 ligand-induced thermal stabilization – biophysical, thermal shift, single point, FGF22 synaptogenesis inhibitor project, primary screen (AID 651658). Particulars: recombinant FGF22 thermal shift, SYPRO orange fluorescence; at 9.99 µM; stronger effect = higher value; percent of sucrose octasulfate shift, DMSO zero.
In the case of `COc1ccc2c3c([nH]c2c1)[C@H](CO)N(C(C)=O)CC31CN(S(=O)(=O)c2cccs2)C1`, the activity (Tm shift, normalised) was -10.2% (inactive).
The value for `Cc1ccc(S(=O)(=O)N(C)C[C@@H]2Oc3c(NC(=O)NC(C)C)cccc3C(=O)N([C@H](C)CO)C[C@H]2C)cc1` was 0.01% (inactive); that for `C[C@@H]1CCCCO[C@@H](CN(C)S(=O)(=O)c2ccccc2)[C@H](C)CN([C@H](C)CO)C(=O)c2cc(NC(=O)Nc3ccc4c(c3)OCO4)ccc2O1` was -0.98% (inactive); that for `CCc1ccccc1NC(=O)CN(C)S(=O)(=O)c1ccc2c(c1)c(=O)n(C)c(=O)n2C` was -0.036% (inactive).
The value for `Cc1ccc2[nH]c(=O)c(CN3CCCCC3)c(-c3ccccc3)c2c1` was 43.2% (active); that for `C[C@H]1CN([C@@H](C)CO)C(=O)c2cc(-c3cccc(F)c3)cnc2O[C@@H]1CN(C)Cc1cncnc1` was 0.062% (inactive).
With `Cn1cc(-c2ccccc2)cc(C#N)c1=O` the figure was 0.065% (inactive).
With `Cc1ccc(S(=O)(=O)N(C)C[C@@H]2Oc3cc(C4=CCCC4)ccc3S(=O)(=O)N([C@@H](C)CO)C[C@@H]2C)cc1`, the activity (Tm shift, normalised) is 1.23% (active).
With `COc1ccc2c3c([nH]c2c1)[C@H](CO)N(C(=O)C1CCOCC1)CC31CN(S(C)(=O)=O)C1` the figure was -0.085% (inactive); with `CCC(=O)N1[C@H](C(=O)OC)[C@@H](CO)[C@@H]2Cn3c(ccc(-c4cccc(F)c4)c3=O)[C@@H]21`, 0.191% (inactive).
With `CC1=CC2=NC(=O)/C(=C/c3coc4ccccc4c3=O)C(=N)N2O1` the figure was 0.039% (inactive); with `CO[C@@H]1CN(C)C(=O)c2cc(NC(=O)C3CC3)ccc2OC[C@@H](C)N(Cc2nccs2)C[C@@H]1C`, 0.295% (inactive).
As for `CCOc1ncccc1C(=O)OCC(=O)Nc1cccc(S(=O)(=O)N2CCCCCC2)c1`, the activity (Tm shift, normalised) is 0.065% (inactive).
With `COc1ccccc1CNC(=O)C[C@H]1C[C@@H]2c3cc(NC(=O)c4ccc5c(c4)OCO5)ccc3O[C@@H]2[C@H](CO)O1` the figure was 0.258% (inactive); with `Cc1ccccc1NC(=O)NC1(C(=O)N2CCCC2)CCCCC1`, 43.5% (active).
With `COc1cccc(/C=N/Nc2ccc(S(=O)(=O)Nc3ccccc3C(=O)O)cc2[N+](=O)[O-])c1O` the figure was 0.209% (inactive); with `COc1ccc(C(=O)COC(=O)COc2ccc(C)c(C)c2)cc1`, 0.002% (inactive).
The value for `Cn1cc(C(=O)c2ccc(Cl)cc2Cl)cc1C(=O)NN` was -0.308% (inactive).
As to `CCc1ccccc1NC(=O)CN(C)C(=O)c1cc(C2CC2)nn1-c1ccccc1`, the activity (Tm shift, normalised) is 0.146% (inactive).
With `CN1CCN(/N=C/c2ccc(-c3ccc([N+](=O)[O-])cc3)o2)CC1` the figure was 42.9% (active); with `Cc1noc(C)c1S(=O)(=O)Nc1ccc2c(c1)C(=O)N([C@@H](C)CO)C[C@@H](C)[C@H](CN(C)C(=O)NC(C)C)OCCCC[C@@H](C)O2`, -0.227% (inactive); with `COc1ccccc1-c1cnc2c(c1)C(=O)N([C@@H](C)CO)C[C@H](C)[C@H](CN(C)C(=O)c1ccncc1)O2`, 0.396% (inactive).
The value for `COc1ccc(NC(=O)N(C)C[C@H]2OCCCC[C@H](C)Oc3ccc(NC(=O)c4ccncc4)cc3C(=O)N([C@H](C)CO)C[C@@H]2C)cc1` was -0.473% (inactive); that for `CCCOc1ccc(NC(=O)CC2C(=O)N(C)C(=S)N2Cc2ccc3c(c2)OCO3)cc1` (stereo not given) was 2.52% (active); that for `C[C@H](CO)N1C[C@H](C)[C@@H](CN(C)C(=O)C2CCCCC2)Oc2cc(C3=CCCC3)ccc2S1(=O)=O` was 0.195% (inactive).
With `CC(C)(C)S(=O)N1Cc2cc(C(=O)O)nc(-c3cccc(-c4cc5ccccc5o4)c3)c2[C@@H]1CCO` (stereo not given in full) the figure was 0.231% (inactive); with `CCC(=O)Nc1ccc2c(c1)C(=O)N(C)C[C@H](OC)[C@H](C)CN(C(=O)c1ccccc1F)[C@@H](C)CO2`, 0.053% (inactive).
Consider `N#C[C@@H]1[C@@H](c2ccccc2)[C@@H](CO)N1C(=O)Cc1ccccc1`, for which the activity (Tm shift, normalised) is -0.224% (inactive).
The value for `Cc1ccccc1-c1ccc2c(c1)O[C@H](CN(C)Cc1ccc(C(=O)O)cc1)[C@@H](C)CN([C@H](C)CO)S2(=O)=O` was -0.18% (inactive); that for `COc1ccc(Cn2c(=O)oc3ccccc32)cc1` was -0.205% (inactive); that for `O=C1OCC2=C1C(c1ccccc1)CC(=O)N2c1cccc(F)c1` (stereo not given) was 43.2% (active).
The value for `OC[C@@H]1[C@H](c2ccc(Br)cc2)[C@@H]2CN(Cc3ccccn3)CCCCN12` was 0.488% (inactive); that for `COc1cc(NC(=O)c2cccs2)ccc1NC(=O)c1ccccc1Cl` was 1.14% (inactive).
With `O=C(C[C@H]1CC[C@H]2[C@@H](COC[C@H](O)CN2Cc2ccncc2)O1)NCC1CC1` the figure was -0.243% (inactive); with `Cc1ccc(NC(=O)CC(=O)Nc2ccc(C)cc2)cc1`, 43.3% (active).
As to `CCCC1(C(=O)OC)NC(c2ccco2)C2C(=O)N(C)C(=O)C21` (stereo not given), the activity (Tm shift, normalised) is 43.8% (active).
With `Cc1nc2ccc(NC(=O)c3cccc(S(=O)(=O)N4CCOCC4)c3)cc2s1` the figure was 1.04% (inactive).
The value for `C[C@H](CO)N1C[C@H](C)[C@H](CN(C)C(=O)Nc2ccc(F)cc2)Oc2ncc(-c3cc4ccccc4o3)cc2C1=O` was -0.101% (inactive); that for `CCC(C)(C)NC(=O)C(c1ccc(OC)cc1)N(C(=O)CCC(=O)Nc1cc(C)on1)c1ccc(OC)cc1OC` (stereo not given) was 0.006% (inactive); that for `C/C=C/c1ccc2c(c1)O[C@H](CN(C)C(=O)Cc1ccccn1)[C@H](C)CN([C@H](C)CO)S2(=O)=O` was -0.272% (inactive).
The value for `COc1ccc(NC(=O)N[C@@H]2CC[C@H](CC(=O)NC3CCC3)O[C@H]2CO)cc1` was -0.109% (inactive).
`Cn1cnc(CCNC(=O)C[C@H]2CC[C@@H]3[C@H](COC[C@H](O)CN3C(=O)C3CC3)O2)c1`: the activity (Tm shift, normalised) was -0.297% (inactive).
With `O=C(Nc1ccc(F)cc1)N1C[C@@H]2[C@H](c3ccccc31)[C@H](CO)N2Cc1ccccc1` the figure was -0.206% (inactive); with `COc1cccc(-c2ccc([C@@H]3[C@@H](C#N)N(C(=O)c4ccccn4)[C@H]3CO)cc2)c1`, -0.024% (inactive).
`Cc1cc(C(=O)Nc2ccc3c(c2)C(=O)N(C)[C@@H]2CC[C@H](CC(=O)NC4CCCC4)O[C@@H]2CO3)no1`: the activity (Tm shift, normalised) is 0.414% (inactive).
With `O=C(CCC(=O)c1cccs1)Nc1nc2ccccc2s1` the figure was 0.414% (inactive); with `C[C@H]1CN([C@@H](C)CO)C(=O)CCCn2nncc2CO[C@@H]1CN(C)S(=O)(=O)c1ccccc1C#N`, -0.468% (inactive); with `COc1cccc(S(=O)(=O)N2CCCCN3[C@H](CO)[C@H](c4ccc(-c5ccncc5)cc4)[C@H]3C2)c1`, -0.25% (inactive).
Take `C[C@@H]1CN([C@@H](C)CO)S(=O)(=O)c2ccc(-c3ccncc3)cc2O[C@@H]1CN(C)C(=O)Nc1ccc(F)cc1`: the activity (Tm shift, normalised) was 1.27% (active).
Take `COc1ccc2c3c([nH]c2c1)[C@@H](CO)N(C(=O)Nc1ccc(F)cc1)CC31CN(S(C)(=O)=O)C1`: the activity (Tm shift, normalised) is -0.554% (inactive).
